TGFb inhibitor = blocks TGF-b signaling. HepG2 CAGA-GFP TGF-b/SMAD3 reporter, GFP fluorescence, 18 h; TGF-beta stimulated, 500 pg/mL final. AID 588855. Potency, µM (top dose mostly 46.1 µM), for the others: at the highest dose activity, negative = inhibition, usual class: inhibitors. hit rate 1.2% among 410,000; note: % is set by controls: 0 for no effect and ±100 for the full control effect; nearly all actives have a fitted effect of over 65% in size
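Cell-based qHTS in HEPG2 carrying a CAGA-GFP Smad reporter; compounds added before 500 pg/mL final TGF-beta, 18 h incubation at 37 degrees C, GFP fluorescence quantified per cell by imaging cytometry.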
HepG2 tox = counter-screen for TGF-b inhibitors: cytotoxicity in HepG2 cells | hit rate 0.76% among 410,000 | HepG2 CAGA-GFP viability, ATP luminescence, 18 h | Potency, µM (doses to about 46.1 µM), for the others: top-dose activity change, negative = cytotoxicity, usual class: cytotoxic
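HepG2 CAGA-GFP cells (1000/well, DMEM with 1% FBS) received compound, then TGF-beta at 500 pg/mL final, and were incubated 18 hours at 37 degrees C. Viability was read by CellTiter-Glo luminescence. Media-only wells were set as complete cell-killing and DMSO as no toxicity.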
Nrf2 activator = activators of Nrf2 (ARE) signaling; AREc32 ARE-luciferase reporter (MCF7-derived line), luminescence, 24 h; Potency, µM (series often up to 46.1 µM), without a hit: top-dose activation, most hits filed as activators; hit rate 0.31% among 410,000; AID 624171; note: % of control where 0% means no effect; nearly all actives have a fitted effect of over 65% in size
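For detection, Steady-Glo was added and plates sat 30 min at RT; before that, AREc32_Fluc cells grown overnight in OPTI-MEM/5% FBS had been treated with 23 nL compound for 24 hr at 37 deg C.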
Nrf2 inh = blocks Nrf2 signaling. A549 ARE-Fluc reporter, luciferase luminescence, 18-24 h. Potency, µM (highest dose often 46 µM), without a hit: at the top dose activity change, negative = inhibition, most hits filed as inhibitors. hit rate 2.1% among 360,000; note: % is set by controls: 0 for no effect and ±100 for the full control effect; nearly all actives have a fitted effect of over 60% in size
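A549 ARE_Fluc cells (5000/well, 5% FBS OPTI-MEM) pre-incubated 2 h, then treated with compounds 18-24 h at 37C/5% CO2 in concentration-response. CellTiter-Fluor viability read first; BugLite luciferase luminescence after 15 min at room temperature gives Nrf2 activity.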
A549 tox-1 = A549 cytotoxicity, counter-screen for Nrf2 inhibitors; A549 ARE-Fluc cells, CellTiter-Fluor viability, 18-24 h; Potency, µM (titrated, usually from 46 µM), for inactives: at the top dose activity change, negative = cytotoxicity, usual class: inhibitors; hit rate 0.16% among 390,000; AID 504648; note: % is set by controls: 0 for no effect and ±100 for the full control effect
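Cytotoxicity counterscreen: CellTiter-Fluor fluorescence was measured in A549 ARE_Fluc cells after 18-24 h of compound exposure in a concentration series. The subsequent BugLite luminescent read reports ARE-luciferase activity.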
FLuc enzyme inh = counter-screen for Nrf2 inhibitors: firefly luciferase enzyme inhibition; purified firefly luciferase, luminescence inhibition; hit rate 4% among 1,400; shares compounds with Nrf2 inh; Potency, µM (series often up to 57.5 µM), for the others: top-dose activity change, negative = inhibition, usual class: inhibitors; note: % is set by controls: 0 for no effect and ±100 for the full control effect; nearly all actives have a fitted effect of over 65% in size
Target sequence (P08659 whole entry, looked up): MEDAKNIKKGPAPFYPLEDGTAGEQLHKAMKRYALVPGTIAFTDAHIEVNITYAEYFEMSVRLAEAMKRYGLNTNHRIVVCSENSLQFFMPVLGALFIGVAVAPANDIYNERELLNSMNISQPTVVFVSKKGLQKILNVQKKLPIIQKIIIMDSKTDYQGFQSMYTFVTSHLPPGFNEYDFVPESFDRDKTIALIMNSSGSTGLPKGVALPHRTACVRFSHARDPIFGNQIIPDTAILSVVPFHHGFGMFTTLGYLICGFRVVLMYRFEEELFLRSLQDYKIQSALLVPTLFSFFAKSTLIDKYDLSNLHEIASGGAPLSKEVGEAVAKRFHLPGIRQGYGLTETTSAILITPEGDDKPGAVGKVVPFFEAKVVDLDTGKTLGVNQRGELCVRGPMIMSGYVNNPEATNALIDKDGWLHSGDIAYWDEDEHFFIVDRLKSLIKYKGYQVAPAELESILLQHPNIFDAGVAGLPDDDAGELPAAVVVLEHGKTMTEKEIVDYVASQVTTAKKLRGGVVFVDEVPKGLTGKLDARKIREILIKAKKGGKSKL
A549 tox-2 = toxic to A549 ARE-Fluc cells in Nrf2 counterscreen; shares compounds with Nrf2 inh; A549 ARE-Fluc cells, cytotoxicity counterscreen; Potency, µM (titrated, usually from 46.1 µM), inactives show at the top dose activity change, negative = cytotoxicity, actives largely listed as inhibitors; hit rate 2% among 1,400; AID 720523;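 note: cells exposed to compounds for 18 to 24 hours; % is set by controls: 0 for no effect and ±100 for the full control effect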
ARE-Fluc inh = Nrf2 inhibition confirmed, A549 ARE-luciferase; Potency, µM (series often up to 46.1 µM), without a hit: top-dose activity change, negative = inhibition, actives largely listed as inhibitors; shares compounds with Nrf2 inh; A549 ARE-firefly luciferase reporter, luminescence; hit rate 74% among 1,400; note: % is set by controls: 0 for no effect and ±100 for the full control effect; nearly all actives have a fitted effect of over 65% in size
* marks the source's active call; other numbers are inactive results; ? = inconclusive; . = not tested or not shown. Rows were chosen to be rich in hits. Some 3.6% of all compounds tested hit in one or more screens of this group. Calls come from the whole dose curve; as a rule, active = well fitted curve in the direction sought with a large enough effect; inconclusive = small, poorly fitted or top-dose-only effect, or another doubt; inactive = no such curve, though single readings can be large; an effect the other way counts as inactive or inconclusive. Potency is the fitted concentration of half-maximal effect.

SMILES	TGFb inhibitor	HepG2 tox	Nrf2 activator	Nrf2 inh	A549 tox-1	FLuc enzyme inh	A549 tox-2	ARE-Fluc inh
CCOC(=O)c1ccc(N=c2sc(C(=O)OC)cc(=O)n2-c2ccc(C(=O)OCC)cc2)cc1	?	-35%	?	?	?	.	.	.
Cc1ccc(-c2c3c(nc4sc(C(N)=O)c(N)c24)CCCC3)o1	?	-1%	2%	-17%	?	.	.	.
CC(=NNC(=O)c1ccncc1)c1ccccc1Cl	3%	-21%	0%	-7%	2%	.	.	.
CSC(=S)NN=C(C)c1cccc(C)n1	?	-63%	26%	4.1µM*	?	?	-26%	.
CC(=O)[C@H]1CC[C@H]2[C@@H]3C[C@H](C)C4=CC(=O)CC[C@]4(C)[C@H]3[C@@H](O)C[C@]12C	18%	-10%	0%	0.058µM*	0%	0%	-4%	0.15µM*
CCOC(=O)c1c(C)c(-c2ccccc2)n(CC(=O)NCc2ccccc2)c1C	-4%	-2%	-1%	-18%	0%	.	.	.
COc1ccc(-n2c(CCc3ccccc3)nnc2SCC(=O)c2ccc(Cl)cc2)cc1	?	5%	0%	?	?	.	.	.
CN1/C(=C\C=[N+](C)c2ccccc2)C(C)(C)c2ccccc21	-27%	-35%	2%	0.82µM*	9.2µM*	2%	?	1.2µM*
O=C(Nc1cc(S(=O)(=O)N2CCCCC2)ccc1Cl)c1ccccc1NS(=O)(=O)c1ccc(F)cc1	3.5µM*	-29%	4%	3.7µM*	?	-26%	?	4.6µM*
COc1ccc2sc(-c3ccc(N(C)C)cc3)c(C#CCCO)c2c1	-1%	-19%	18%	3%	2%	.	.	.
O=C(/C=C/c1ccc(O)c([N+](=O)[O-])c1)c1ccc2ccccc2c1	?	-19%	?	-8%	0%	.	.	.
Cc1cccc(NC(=O)CSc2ccc(-c3ccccn3)nn2)c1	?	-9%	0%	?	-5%	.	.	.
Cc1nn(-c2ccc(Cl)cc2)c(=O)c2ccccc12	-4%	-1%	20%	?	9%	.	.	.
CC1=C(C(=O)N2CCOCC2)CC(CC(=O)NCc2ccco2)C(=O)N1Cc1ccc(C(C)(C)C)cc1 (centres undefined)	-11%	3%	3%	.	.	.	.	.
c1cncc(CNc2ncnc3ccc(-c4ccc5c(c4)OCO5)cc23)c1	-2%	-9%	3%	9%	8%	.	.	.
NC(=N\N=Cc1ccccc1)/C(N)=N/N=Cc1ccccc1	2%	0%	4%	4%	1%	.	.	.
O=C(N/N=C(\Cc1ncc[nH]1)c1ccccc1)c1cccnc1	-2%	-3%	2%	2.3µM*	-16%	-2%	-11%	8.2µM*
CC1CCCN(S(=O)(=O)c2cc(C(=O)NCCc3ccc(S(N)(=O)=O)cc3)ccc2Cl)C1 (centres undefined)	?	-7%	0%	4.1µM*	?	1%	-26%	12µM*
CCc1ccccc1OCC(=O)Nc1nc(-c2cccnc2)cs1	?	-2%	5%	7.3µM*	?	-19%	?	?
CCOC(=O)N1CCc2c(sc(NC(=O)c3ccc(S(=O)(=O)N4CCCC4)cc3)c2C#N)C1	2%	5%	1%	7.3µM*	-28%	-28%	-29%	7.3µM*
CCN(CC)S(=O)(=O)c1ccc(NC(=O)c2ccc3c(=O)n4c(nc3c2)CCCCC4)cc1	?	-32%	0%	9.2µM*	?	-9%	-15%	8.2µM*
CC1CCCN(S(=O)(=O)c2ccc(C(=O)Nc3nnc(-c4ccco4)o3)cc2)C1 (centres undefined)	-18%	-73%	3%	8.2µM*	-18%	-1%	?	.
COc1ccc(CCNC(=O)c2cccnc2)cc1OC	3%	9%	0%	.	-7%	.	.	.
Cc1nc2ccc(NS(=O)(=O)c3ccc(F)c(F)c3F)cc2s1	?	-17%	4%	-22%	5%	.	.	.
COc1ccccc1CNC(=O)c1sc2nc3n(c(=O)c2c1C)CCC3	1%	-2%	0%	-10%	2%	.	.	.
SMILES	TGFb inhibitor	HepG2 tox	Nrf2 activator	Nrf2 inh	A549 tox-1	FLuc enzyme inh	A549 tox-2	ARE-Fluc inh
COc1ccc(CCNc2ncnc3sccc23)cc1OC	0%	4%	1%	0.58µM*	-6%	-20%	1%	0.52µM*
CCCCn1c(CN2CCN(c3ccccc3)CC2)nc2c1c(=O)n(C)c(=O)n2C	-18%	-47%	0%	4.1µM*	?	2%	-12%	15µM*
COc1cc(OC)nc(Oc2ccc(NC(C)=O)cc2)n1	-6%	6%	0%	-9%	5%	.	.	.
N#Cc1ccccc1NC(=O)COC(=O)c1cccs1	5%	-1%	21%	?	2%	.	.	.
COc1ccc(C)cc1NC(=O)CSc1ccc(-c2ccccn2)nn1	?	0%	6%	3.7µM*	2%	?	-12%	18µM*
CCOc1ccc(-n2c(-c3ccccc3)c[n+]3c2CCCCC3)cc1	?	-28%	0%	2.1µM*	-18%	0%	-14%	5.8µM*
Cc1nc2cc(-c3ccccc3)nn2c(C)c1CCC(=O)NC(C)c1ccc2c(c1)OCCO2 (centres undefined)	-12%	-82%	0%	?	3%	.	.	.
COc1ccc(OCCn2c(N)nc3ccccc32)cc1	32%	-3%	3%	-10%	7%	.	.	.
O=C(CS(=O)(=O)c1ccc2ccccc2c1)Nc1ccccc1Cl	-1%	-6%	0%	-3%	3%	.	.	.
O=C(NC1CCCCC1)N1CCN(c2ccc(Cl)cc2)CC1	-10%	0%	-1%	?	0%	.	.	.
O=C(COc1ccccc1)NNc1c2ccccc2nc2ccccc12	?	-40%	-1%	.	?	.	.	.
CS(=O)(=O)c1ccc(C(=O)OCC(=O)Nc2cccnc2Cl)cc1[N+](=O)[O-]	?	-94%	-4%	3%	-8%	.	.	.
O=C(NC(=S)Nc1cccc(Cl)c1N1CCCCC1)c1ccco1	?	-35%	11%	?	-14%	.	.	.

Screening results: PubChem BioAssay, National Center for Advancing Translational Sciences (NCATS)
